# Reference: paper PMC5700166
# Target: GST-Hu-p50 (Homo sapiens, UniProt P19838 7-356)
# Test: protein-binding microarray (PBM); PBM: ~300 nM protein, 6 mM HEPES pH 7.8, 80 mM KCl, 0.5 mM EDTA, 0.5 mM EGTA, 6% glycerol, 35 ng/ul poly-dIdC, 1% milk, 1 h, room temperature; Ap Aiptasia and Nv Nematostella (sea anemones) / Co Capsaspora / Aq Amphimedon (sponge) / Dm Drosophila / Hu human; RHD is the Rel homology domain; high values mean tight binding
# Conditions: dsDNA, one strand shown
# Chain of GST-Hu-p50 (P19838 7-356): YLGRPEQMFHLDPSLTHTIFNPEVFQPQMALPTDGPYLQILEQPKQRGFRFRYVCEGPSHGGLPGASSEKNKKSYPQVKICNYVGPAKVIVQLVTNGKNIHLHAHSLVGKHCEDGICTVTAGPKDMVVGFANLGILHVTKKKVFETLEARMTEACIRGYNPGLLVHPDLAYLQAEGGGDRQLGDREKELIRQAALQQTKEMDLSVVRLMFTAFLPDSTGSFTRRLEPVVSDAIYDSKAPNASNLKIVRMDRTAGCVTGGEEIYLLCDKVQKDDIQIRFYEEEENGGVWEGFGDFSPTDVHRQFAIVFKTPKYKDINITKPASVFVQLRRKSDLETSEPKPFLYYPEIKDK
row,Sequence,binding signal
1,CCGATTAACATCAGGATATACCCTGATGTTAATCGGGTCTTGATTCGCTTGACGCTGCTG,1.53 z-score
2,CCGATTAACATCAAAAAATTCCTTGATGTTAATCGGGTCTTGATTCGCTTGACGCTGCTG,1.55 z-score
3,CCGATTAACATCAAAATTTTCCTTGATGTTAATCGGGTCTTGATTCGCTTGACGCTGCTG,1.03 z-score
4,CCGATTAACATCATGAAGACCCCTGATGTTAATCGGGTCTTGATTCGCTTGACGCTGCTG,1.77 z-score
5,CCGATTAACATCACGGAATTTTCTGATGTTAATCGGGTCTTGATTCGCTTGACGCTGCTG,1.13 z-score
6,CCGATTAACATCACGGAAATTTCTGATGTTAATCGGGTCTTGATTCGCTTGACGCTGCTG,1.83 z-score
7,CCGATTAACATCAGGGAACGCCCTGATGTTAATCGGGTCTTGATTCGCTTGACGCTGCTG,2.04 z-score
8,CCGATTAACATCAGGAAAAACCATGATGTTAATCGGGTCTTGATTCGCTTGACGCTGCTG,1.05 z-score
9,CCGATTAACATCAAAGTTTTCCCTGATGTTAATCGGGTCTTGATTCGCTTGACGCTGCTG,4.49 z-score
10,CCGATTAACATCACCATTTTCCCTGATGTTAATCGGGTCTTGATTCGCTTGACGCTGCTG,3.64 z-score
11,CCGATTAACATCAAGAGTTCCCCTGATGTTAATCGGGTCTTGATTCGCTTGACGCTGCTG,5.23 z-score
12,CCGATTAACATCACCCCATCTCGTGATGTTAATCGGGTCTTGATTCGCTTGACGCTGCTG,1.44 z-score
13,CCGATTAACATCAGATTATCCCCTGATGTTAATCGGGTCTTGATTCGCTTGACGCTGCTG,4.03 z-score
14,CCGATTAACATCAGGAAAGTTCCTGATGTTAATCGGGTCTTGATTCGCTTGACGCTGCTG,1.06 z-score
15,CCGATTAACATCAACGTTTCCCCTGATGTTAATCGGGTCTTGATTCGCTTGACGCTGCTG,5.04 z-score
16,CCGATTAACATCAGGAAACACCATGATGTTAATCGGGTCTTGATTCGCTTGACGCTGCTG,1.95 z-score
17,CCGATTAACATCAAGGTATTTCCTGATGTTAATCGGGTCTTGATTCGCTTGACGCTGCTG,1.29 z-score
18,CCGATTAACATCACATCTTCCCCTGATGTTAATCGGGTCTTGATTCGCTTGACGCTGCTG,4.51 z-score
19,CCGATTAACATCAGGCGTTTCCCTGATGTTAATCGGGTCTTGATTCGCTTGACGCTGCTG,1.83 z-score
20,CCGATTAACATCAATAGTTCCCCTGATGTTAATCGGGTCTTGATTCGCTTGACGCTGCTG,5.26 z-score

row,Sequence,binding signal
1,CCGATTAACATCAAACTTTTCCCTGATGTTAATCGGGTCTTGATTCGCTTGACGCTGCTG,3.53 z-score
2,CCGATTAACATCAGGCAACCCCATGATGTTAATCGGGTCTTGATTCGCTTGACGCTGCTG,1.09 z-score
3,CCGATTAACATCAGAGTTTTCCCTGATGTTAATCGGGTCTTGATTCGCTTGACGCTGCTG,3.99 z-score
4,CCGATTAACATCAATAAAATTCCTGATGTTAATCGGGTCTTGATTCGCTTGACGCTGCTG,1.02 z-score
5,CCGATTAACATCACCCATTTCCGTGATGTTAATCGGGTCTTGATTCGCTTGACGCTGCTG,1.88 z-score
6,CCGATTAACATCACGTTTTTCCCTGATGTTAATCGGGTCTTGATTCGCTTGACGCTGCTG,3.49 z-score
7,CCGATTAACATCAAAAGTTTCCCTGATGTTAATCGGGTCTTGATTCGCTTGACGCTGCTG,5.09 z-score
8,CCGATTAACATCACCTTCTTTACTGATGTTAATCGGGTCTTGATTCGCTTGACGCTGCTG,1.59 z-score
9,CCGATTAACATCAATTTTTGCCCTGATGTTAATCGGGTCTTGATTCGCTTGACGCTGCTG,1.07 z-score
10,CCGATTAACATCAGGCGGTAAGGTGATGTTAATCGGGTCTTGATTCGCTTGACGCTGCTG,1.29 z-score
11,CCGATTAACATCAACGGTGGAAATGATGTTAATCGGGTCTTGATTCGCTTGACGCTGCTG,1.15 z-score
12,CCGATTAACATCAGGGGAAGCACTGATGTTAATCGGGTCTTGATTCGCTTGACGCTGCTG,5.16 z-score
13,CCGATTAACATCACTTTTTTCCCTGATGTTAATCGGGTCTTGATTCGCTTGACGCTGCTG,3.53 z-score
14,CCGATTAACATCATTAGGGAAAATGATGTTAATCGGGTCTTGATTCGCTTGACGCTGCTG,4.64 z-score
15,CCGATTAACATCACCGGAAATCCTGATGTTAATCGGGTCTTGATTCGCTTGACGCTGCTG,1.78 z-score
16,CCGATTAACATCAGGCATGCCCCTGATGTTAATCGGGTCTTGATTCGCTTGACGCTGCTG,1.89 z-score
17,CCGATTAACATCACCCATTCCCCTGATGTTAATCGGGTCTTGATTCGCTTGACGCTGCTG,5.05 z-score
18,CCGATTAACATCACCGTTTAAGCTGATGTTAATCGGGTCTTGATTCGCTTGACGCTGCTG,1.15 z-score
19,CCGATTAACATCAGGGGTAACACTGATGTTAATCGGGTCTTGATTCGCTTGACGCTGCTG,1.68 z-score
